# Measurements reported in the supplement of paper PMC6658780.
# Counter-ions that a name gives are not always drawn. ± gives the standard deviation of the averaged measurements.
# Legend:
# [1] = tested on: Klebsiella pneumoniae KPC-119; experiment: percent growth inhibition of drug alone vs DMSO control; higher = more growth inhibition; conditions: antibiotic (0.125x MIC): none (0.1% DMSO)
# [2] = tested on: Klebsiella pneumoniae NCTC-13439; experiment: as above; conditions: antibiotic (0.125x MIC): none (0.1% DMSO)
# [3] = tested on: Klebsiella pneumoniae KPC-119; experiment: percent growth inhibition of drug + antibiotic vs DMSO control; higher = more growth inhibition
# [4] = tested on: Klebsiella pneumoniae NCTC-13439; experiment: as above
# [5] = tested on: Escherichia coli ATCC BAA-2469; experiment: as above; conditions: 7 µM
# Procedure: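 Prestwick drugs tested at 20 uM and 7 uM with an antibiotic at 0.125x MIC (16 mg/L when MIC >128 mg/L) against E. coli ATCC BAA-2469 (NDM-1) in CAMHB, 384-well plates, duplicate runs. Percent growth inhibition was computed from OD600 (24 h minus 0 h) relative to DMSO wells. Drug + DMSO-only wells are also given. […]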
# [6] = antibiotic (0.125x MIC): colistin, 7 µM
# [7] = antibiotic (0.125x MIC): tigecycline, 7 µM
# [8] = antibiotic (0.125x MIC): tigecycline, 20 µM
# [9] = antibiotic (0.125x MIC): gentamicin
# [10] = antibiotic (0.125x MIC): colistin, 20 µM
# [11] = antibiotic (0.125x MIC): gentamicin, 7 µM
# [12] = antibiotic (0.125x MIC): gentamicin, 20 µM
smiles,measurement,setting,value
CO[C@H]1/C=C/O[C@@]2(C)Oc3c(C)c(O)c4c(O)c(c5c(nc6cc(C)ccn65)c4c3C2=O)NC(=O)/C(C)=C\C=C\[C@H](C)[C@H](O)[C@@H](C)[C@@H](O)[C@@H](C)[C@H](OC(C)=O)[C@@H]1C [Rifaximin],percent growth inhibition of drug alone,[1]; 7 µM,18.5 ± 1.3%
same,percent growth inhibition of drug alone,[1]; 20 µM,71.9 ± 2.4%
same,percent growth inhibition of drug alone,[2]; 7 µM,1.28 ± 0.063%
same,percent growth inhibition of drug alone,[2]; 20 µM,17.5 ± 13%
same,percent growth inhibition,[3]; [6],99.23 ± 0.84%
same,percent growth inhibition,"[4]; antibiotic (0.125x MIC): ciprofloxacin, 7 µM",-1.2 ± 3.8%
same,percent growth inhibition,"[4]; antibiotic (0.125x MIC): ciprofloxacin, 20 µM",50.5 ± 1.9%
same,percent growth inhibition,[4]; [7],7.05 ± 5.2%
same,percent growth inhibition,[4]; [8],50.7 ± 4%
CCOC(=O)c1ccc(N)cc1 [Benzocaine],percent growth inhibition,[5]; [9],0.573 ± 3.1%
Cn1c(=O)c2c(ncn2C)n(C)c1=O [Caffeine],percent growth inhibition,[5]; [9],1.53 ± 7.1%
COc1cc(C(=O)NCc2ccc(OCCN(C)C)cc2)cc(OC)c1OC [Trimethobenzamide hydrochloride],percent growth inhibition,[5]; [9],0.833 ± 1.4%
O=C(O)CN(CCN(CC(=O)O)CC(=O)O)CCN(CC(=O)O)CC(=O)O [Pentetic acid],percent growth inhibition,[5]; antibiotic (0.125x MIC): meropenem,-3.74 ± 3.2%
CN(C)c1ccc(O)c2c1C[C@H]1C[C@H]3[C@H](N(C)C)C(O)=C(C(N)=O)C(=O)[C@@]3(O)C(O)=C1C2=O [Minocycline hydrochloride],percent growth inhibition of drug alone,[1]; 7 µM,10.9 ± 1.6%
same,percent growth inhibition of drug alone,[1]; 20 µM,52.8 ± 2.3%
same,percent growth inhibition of drug alone,[2]; 7 µM,3.05 ± 3.2%
same,percent growth inhibition of drug alone,[2]; 20 µM,6.86 ± 3.9%
same,percent growth inhibition,[3]; [6],97.33 ± 0.15%
same,percent growth inhibition,[3]; [10],97.8 ± 1.9%
same,percent growth inhibition,[3]; [11],6.41 ± 2.8%
same,percent growth inhibition,[3]; [12],95.3 ± 1.8%
same,percent growth inhibition,[4]; [7],-1.9 ± 6.7%
same,percent growth inhibition,[4]; [8],49.8 ± 7.5%
CN[C@@H]1[C@@H](O[C@H]2O[C@H](CO)[C@@H](N)[C@H](O)[C@H]2O)OC2C[C@@H](N)[C@@H](O[C@H]3[C@H](O)[C@@H](O)[C@H](N)C[C@@H]3N)OC2[C@@H]1O (stereo not given in full) [Apramycin],percent growth inhibition of drug alone,[1]; 7 µM,4.95 ± 5.6%
same,percent growth inhibition of drug alone,[1]; 20 µM,52.9 ± 1.4%
same,percent growth inhibition of drug alone,[2]; 7 µM,4.78 ± 15%
same,percent growth inhibition of drug alone,[2]; 20 µM,88 ± 17%
same,percent growth inhibition,[3]; [11],27.9 ± 0.46%
same,percent growth inhibition,[3]; [12],99.968 ± 0.004%
same,percent growth inhibition,[4]; [7],35.7 ± 13%
same,percent growth inhibition,[4]; [8],100 ± 0.19%
CO[C@H]1/C=C/O[C@@]2(C)Oc3c(C)c(O)c4c(O)c(c(/C=N/N5CCN(C6CCCC6)CC5)c(O)c4c3C2=O)NC(=O)/C(C)=C\C=C\[C@H](C)[C@H](O)[C@@H](C)[C@@H](O)[C@@H](C)[C@H](OC(C)=O)[C@@H]1C [Rifapentine],percent growth inhibition of drug alone,[1]; 7 µM,2.17 ± 1.7%
same,percent growth inhibition of drug alone,[1]; 20 µM,34.82 ± 0.22%
same,percent growth inhibition of drug alone,[2]; 7 µM,6.76 ± 7.4%
same,percent growth inhibition of drug alone,[2]; 20 µM,11.1 ± 17%
same,percent growth inhibition,[3]; [10],93.01 ± 0.93%
same,percent growth inhibition,[3]; [11],4.75 ± 13%
same,percent growth inhibition,[4]; [7],14.7 ± 5.3%
same,percent growth inhibition,[4]; [8],42.9 ± 12%
CCn1cc(C(=O)O)c(=O)c2cc(F)c(N3CCN(C)CC3)cc21 [Pefloxacine],percent growth inhibition of drug alone,[1]; 7 µM,12.5 ± 1.1%
same,percent growth inhibition of drug alone,[1]; 20 µM,51.2 ± 3.2%
same,percent growth inhibition,[3]; [11],11.4 ± 19%
CC1CCc2cc(F)cc3c(=O)c(C(=O)O)cn1c23 (stereo not given) [Flumequine],percent growth inhibition of drug alone,[1]; 7 µM,15.15 ± 0.074%
same,percent growth inhibition of drug alone,[1]; 20 µM,65.7 ± 2.7%
same,percent growth inhibition,[3]; [6],88.42 ± 0.76%
same,percent growth inhibition,[3]; [10],95.6 ± 2.3%
OC(c1cc(C(F)(F)F)nc2c(C(F)(F)F)cccc12)C1CCCCN1 (stereo not given) [Mefloquine hydrochloride],percent growth inhibition of drug alone,[1]; 7 µM,0.355 ± 6.6%
same,percent growth inhibition of drug alone,[1]; 20 µM,-2.15 ± 1.1%
same,percent growth inhibition,[3]; [6],1.61 ± 13%
C/C(=C\C(=O)OCCCCCCCCC(=O)O)C[C@@H]1OC[C@H](C[C@@H]2O[C@H]2[C@@H](C)[C@H](C)O)[C@@H](O)[C@H]1O [Mupirocin],percent growth inhibition of drug alone,[1]; 7 µM,1.64 ± 1.8%
same,percent growth inhibition of drug alone,[1]; 20 µM,6.42 ± 0.11%
same,percent growth inhibition,[3]; [11],16.2 ± 3.3%
same,percent growth inhibition,[3]; [12],41.1 ± 2.1%
CC(=O)OCC(=O)[C@@]1(O)CC[C@H]2[C@@H]3CCC4=CC(=O)CC[C@]4(C)[C@@]3(F)[C@@H](O)C[C@@]21C [Fludrocortisone acetate],percent growth inhibition of drug alone,[1]; 7 µM,1.64 ± 0.4%
same,percent growth inhibition of drug alone,[1]; 20 µM,3.28 ± 1.7%
same,percent growth inhibition,[3]; [6],58.4 ± 10%
same,percent growth inhibition,[3]; [10],-6.61 ± 5%
CCC[C@@H]1C[C@@H](C(=O)N[C@@H]([C@H]2O[C@H](SC)[C@H](O)[C@@H](O)[C@H]2O)[C@H](C)Cl)N(C)C1 [Clindamycin hydrochloride],percent growth inhibition of drug alone,[1]; 7 µM,12 ± 1.4%
same,percent growth inhibition of drug alone,[1]; 20 µM,28.5 ± 0.74%
same,percent growth inhibition,[3]; [6],44.3 ± 4.1%
CN(C)CCCN1c2ccccc2Sc2ccc(Cl)cc21 [Chlorpromazine hydrochloride],percent growth inhibition of drug alone,[1]; 7 µM,-3.83 ± 2.6%
same,percent growth inhibition of drug alone,[1]; 20 µM,-3.58 ± 1.3%
same,percent growth inhibition,[3]; [6],41.9 ± 12%
same,percent growth inhibition,[3]; [10],2.49 ± 2.4%
CC(C)Nc1cccnc1N1CCN(C(=O)c2cc3cc(NS(C)(=O)=O)ccc3[nH]2)CC1 [Delavirdine],percent growth inhibition of drug alone,[1]; 7 µM,-0.164 ± 2.9%
same,percent growth inhibition of drug alone,[1]; 20 µM,-1.86 ± 1%
same,percent growth inhibition,[3]; [6],-6.39 ± 0.99%
CC[C@H]1OC(=O)[C@H](C)[C@@H](O[C@H]2C[C@@](C)(OC)[C@@H](O)[C@H](C)O2)[C@H](C)[C@@H](O[C@@H]2O[C@H](C)C[C@H](N(C)C)[C@H]2O)[C@](C)(OC)C[C@@H](C)C(=O)[C@H](C)[C@@H](O)[C@]1(C)O [Clarithromycin],percent growth inhibition of drug alone,[1]; 7 µM,0.744 ± 2.4%
same,percent growth inhibition of drug alone,[1]; 20 µM,3.19 ± 2.3%
same,percent growth inhibition,[3]; [10],3.22 ± 2.8%
Cc1cc(C(C)(C)CC(C)(C)C)ccc1OCCOCC[N+](C)(C)Cc1ccccc1 [Methyl benzethonium chloride],percent growth inhibition of drug alone,[1]; 7 µM,-1.94 ± 2.4%
same,percent growth inhibition of drug alone,[1]; 20 µM,-2.28 ± 0.9%
same,percent growth inhibition,[3]; [6],22 ± 6.4%
O=C1NCCN1c1ncc([N+](=O)[O-])s1 [Niridazole],percent growth inhibition of drug alone,[1]; 7 µM,9.23 ± 8.8%
same,percent growth inhibition of drug alone,[1]; 20 µM,74.9 ± 13%
same,percent growth inhibition,[3]; [11],38.6 ± 6.3%
same,percent growth inhibition,[3]; [12],95.7 ± 4.1%
COc1cccc2c1C(=O)c1c(O)c3c(c(O)c1C2=O)C[C@@](O)(C(=O)CO)C[C@@H]3O[C@H]1C[C@H](N)[C@@H](O)[C@H](C)O1 [Epirubicin hydrochloride],percent growth inhibition of drug alone,[1]; 7 µM,-1.63 ± 2.7%
same,percent growth inhibition of drug alone,[1]; 20 µM,-0.106 ± 4.7%
same,percent growth inhibition,[3]; [6],-0.818 ± 0.78%
